GPR151 ag = activators of human GPR151, primary screen, cell-based, PathHunter beta-arrestin, luminescence | G-protein coupled receptor 151 (Homo sapiens), Q8TDV0 | PathHunter beta-arrestin GPR151 cells | activation, % at 11.2 µM | 650,000 compounds, 1% hits | AID 1508602, 2020; in the data active = activation above about 4.9%
FBW7 act = FBW7 E3 ligase activators, primary screen, biochemical, AlphaScreen, human | AID 1259310, 2017 | 650,000 compounds, 0.13% hits | AlphaScreen FBW7–phospho-cyclin E peptide binding, activator screen | normalized activity (activation), % at 26.1 µM; in the data active = normalized activity above about 1.9%;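 note: purified mutant Fbw7 with reduced substrate affinity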
TEAD-YAP inh = TEAD-YAP interaction inhibition, primary screen, TEAD-YAP interaction inhibitor project, luminescence, HEK-TIYL cells. AID 1259422, 2018. 640,000 compounds, 1.4% hits. TEAD-Gal4/YAP UAS-luciferase luminescence. inhibition, % at 9.12 µM; in the data active = inhibition above about 32%
MITF inh = MITF inhibitors, primary screen, biochemical, AlphaScreen, human | Microphthalmia-associated transcription factor (Homo sapiens), O75030 | AlphaScreen MITF homodimerization, bead proximity signal | inhibition, % at 2.6 µM | 650,000 compounds, 0.91% hits | AID 1259374, 2018; in the data active = inhibition above about 50%
Of the large screens only hits and unclear results are named; the others gave an inactive call. The list is not random: actives were taken first. Their share in the collection is about 3.5%.

COC(=O)c1ccc(C(=O)Nc2nc3c(ccc4ccccc43)s2)cc1	none
COC(CNc1cc(=O)n(C)c(=O)n1Cc1ccc(F)cc1F)OC	none
COc1cc(OC)cc(-c2cc3nc(C)c(CCC(=O)O)c(C)n3n2)c1	TEAD-YAP inh 56
COc1ccc(N2CN=c3s/c(=C4\C(=O)N(C)c5ccccc54)c(=O)n3C2)cc1OC	none
O=C(Nc1ccc(Br)cc1)c1ccc([N+](=O)[O-])o1	none
COc1ccc(/C=N/NC(=O)c2cn(C)c3ccccc23)cc1O	TEAD-YAP inh 33
CCCN1CCC(Nc2ccc3c(c2)CCC3)CC1	none
N[C@@H](Cc1ccc(F)cc1)c1nc2ccc(-c3cn[nH]c3)cc2c(=O)[nH]1	TEAD-YAP inh 85
Cc1cc2c(cc1C)-c1nc3ccccc3cc1C2=O	none
COc1ccc(OC)c(C2C=C(c3cccc(Br)c3)Nc3ncnn32)c1 (stereo unspecified)	none
O=[N+]([O-])c1cccc(S(=O)(=O)NCCc2cn3ccsc3n2)c1	FBW7 act 6.2
CCOC(=O)C1CCN(C(=O)COc2ccc(C(C)(C)C)cc2)CC1	TEAD-YAP inh 60
CCCCC(=O)OCCCN1C(=O)c2cccc3c(N4CCCCC4)ccc(c23)C1=O	none
COc1ccc2nc(C3C(=O)c4ccccc4C3=O)ccc2c1	TEAD-YAP inh 83
Cc1cccn2c(=O)c3c(nc12)CCN(C(=O)c1ccco1)C3	none
c1ccc2c(c1)nc1n(CCN3CCCCC3)cnn21	FBW7 act 2.1
COc1ccc2ccccc2c1C(=O)/C=C/c1cccnc1	TEAD-YAP inh 85
CCOc1ccc(CC(=O)Nc2ccccc2)cc1OCC	none
C#C[C@]1(O)CCC2C3CCc4cc(O)ccc4C3CC[C@@]21C (stereo partly specified)	none
COc1ccccc1OCC(=O)N/N=C/c1ccccc1	none
O=C1CCCN1CCCNc1nc(NCCN2CCOCC2)c2ncn(-c3ccsc3)c2n1	TEAD-YAP inh 43
Cc1cc(NC(=O)c2ccc3c(c2)OCCO3)no1	TEAD-YAP inh 79
Cc1ccnc(NC(=S)NC(=O)c2ccccc2)c1	TEAD-YAP inh 34
CC1=C(C(=O)Nc2ccc(Cl)cc2)C(c2ccco2)C(C#N)=C(SCC(=O)Nc2ccc(C)cc2)N1 (stereo unspecified)	none
Oc1ccc(Br)cc1C1CC(c2cccc(Br)c2)=NC(c2ccc(F)c(Br)c2)N1 (stereo unspecified)	TEAD-YAP inh 32
COc1cc(OC)cc(C(=O)Nn2c(-c3ccc(C(C)(C)C)cc3)nc3ccccc3c2=O)c1	TEAD-YAP inh 38.2
CC(C)(C)NCC(O)COc1ccc(Br)cc1 (stereo unspecified)	none
CCOC(=O)N1CCN(C(=O)c2ccc(Cn3c(=S)[nH]c4ccccc4c3=O)cc2)CC1	TEAD-YAP inh 45
C[C@H](CCC(=O)O)[C@H]1CC[C@H]2[C@@H]3[C@@H](O)C[C@@H]4C[C@H](O)CCC4(C)[C@H]3CCC12C (stereo partly specified)	none (no result: TEAD-YAP inh)
COC(=O)c1ccc(C)c(NS(=O)(=O)c2ccc(OC)cc2)c1	TEAD-YAP inh 66
CC(=O)Nc1ccc(Nc2nc(NCCCN3CCCC3=O)nc3c2ncn3-c2ccsc2)cc1	TEAD-YAP inh 40
CC(=O)Nc1cccc(-c2nc(-c3ccccc3)nc3ccccc23)c1	FBW7 act 1.9
CC(C)[C@H](N)Cn1nc(C2CC2)ccc1=O	none
O=C(CC1(O)C(=O)N(Cc2ccccc2)c2ccccc21)c1ccccc1 (stereo unspecified)	none
O=C(Nc1cccc2ccccc12)c1cc(Cl)ccc1O	TEAD-YAP inh 64
Cc1ccc(/C=C2/SC(=S)N(C(CCC(=O)O)C(=O)O)C2=O)o1 (stereo unspecified)	MITF inh 55
Cc1cc(C)c(S(=O)(=O)N2CCCC2CNC(=O)c2ccc([N+](=O)[O-])cc2)c(C)c1 (stereo unspecified)	none
CCCCN(C)c1nnc(NC(=O)Nc2cc(OC)c(OC)c(OC)c2)s1	TEAD-YAP inh 56.4
CN1/C(=C\C(C[N+](=O)[O-])c2ccc3c(c2)OCO3)C(C)(C)c2ccccc21 (stereo unspecified)	TEAD-YAP inh 48.7
O=S(=O)(NCc1cn2ccccc2n1)c1ccc(Oc2ccccc2)cc1	none
C=CCOc1ccc(/C=C2\SC(=S)N(CCCC(=O)O)C2=O)cc1	TEAD-YAP inh 80
C=CCc1ccccc1OCC(=O)N/N=C/c1ccccc1	TEAD-YAP inh 50.8
COc1ccc(CCNC(=O)c2csc(Nc3cccnc3)n2)cc1	none
COc1ccc(C(O)c2nccn2C)cc1OC (stereo unspecified)	none
c1ccc(-c2cc(NC3CC3)nc(-c3ccccn3)n2)cc1	TEAD-YAP inh 92
O=C(N/N=C\C=C\c1ccco1)c1ccc([N+](=O)[O-])cc1	none
CCOC(=O)N1CCN(c2c(NCCN3CCCCCC3)c(=O)c2=O)CC1	none

Screening data (PubChem BioAssay)
